According to PubChem BioAssay (NCI):
The panel holds about 79,000 compounds, 15% with a hit somewhere; the sample as a whole holds those more often. A number with no mark means an inactive call. The source made the active and inactive calls. Cut-off read from the data, not from the text of the source: active = growth inhibition above about 70%; inactive = the rest.

Key:
[1] = NCI Yeast Anticancer Drug Screen. Data for the rad52 strain (AID 147);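 note: 0% = growth of vehicle-treated control cultures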; details: S. cerevisiae rad52 mutant growth inhibition, active compounds read high
Summary of the method: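 Compounds are applied to a genetically defined yeast strain lacking normal DNA damage repair, and inhibition of growth is expressed relative to cultures given vehicle only.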

[2] = NCI Yeast Anticancer Drug Screen. Data for the rad50EPP+ strain (AID 151);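 note: 0% = growth of vehicle-treated control cultures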; details: S. cerevisiae rad50 mutant strain, active compounds read high
Summary of the method: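 Compounds were applied to the rad50EPP+ yeast strain, which bears a defined DNA repair alteration, and growth inhibition was determined relative to vehicle-treated cultures.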

[3] = NCI Yeast Anticancer Drug Screen. Data for the rad50 strain (AID 155);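 note: 0% = growth of vehicle-only cultures of the same strain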; details: S. cerevisiae rad50 strain growth inhibition, active compounds read high
Summary of the method: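 Yeast carrying a defined DNA repair defect were exposed to test compounds, and growth was compared with vehicle-treated controls to give percent inhibition.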

[4] = NCI Yeast Anticancer Drug Screen. Data for the mec2-1 strain (AID 157); details: S. cerevisiae mec2-1 strain, active compounds read high
Summary of the method: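 Strain: mec2-1 (DNA repair/cell cycle alteration). Compound exposure, then growth measured; inhibition expressed relative to vehicle.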

[5] = NCI Yeast Anticancer Drug Screen. Data for the rad14 strain (AID 159);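 note: 0% = growth of vehicle-treated control cultures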; details: S. cerevisiae rad14 strain growth inhibition, active compounds read high
Summary of the method: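 Yeast cells carrying a defined DNA-repair defect were exposed to compounds, and growth inhibition was calculated relative to vehicle-treated control cultures.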

[6] = NCI Yeast Anticancer Drug Screen. Data for the sgs1 mgt1 strain (AID 161);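 note: 0% = growth of cultures given vehicle only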; details: S. cerevisiae sgs1 mgt1 strain, active compounds read high
Summary of the method: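 Test agents were incubated with a DNA-repair-mutant yeast strain. Growth was then read and compared against vehicle-treated controls.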

[7] = NCI Yeast Anticancer Drug Screen. Data for the CLN2oe strain (AID 163);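 note: 0% = growth of vehicle-only control cultures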; details: S. cerevisiae CLN2oe strain, active compounds read high
Summary of the method: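 Growth of a genetically modified yeast strain is measured after compound exposure and compared with cultures given vehicle alone.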

[8] = NCI Yeast Anticancer Drug Screen. Data for the cln2 rad14 strain (AID 165);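 note: 0% = growth equal to vehicle treated cultures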; details: S. cerevisiae cln2 rad14 strain, active compounds read high
Summary of the method: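 Compounds are applied to the cln2 rad14 yeast strain, and growth is then compared with that of vehicle-treated cultures to give inhibition.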

[9] = NCI Yeast Anticancer Drug Screen. Data for the bub3 strain (AID 167); details: S. cerevisiae bub3 mutant strain, active compounds read high
Summary of the method: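 Compounds were applied to a genetically altered yeast strain carrying a cell-cycle control defect. Growth inhibition was scored against vehicle-treated controls.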

[10] = NCI Yeast Anticancer Drug Screen. Data for the wt2 strain (AID 169);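 note: 0% = growth of vehicle-treated yeast cultures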; details: S. cerevisiae wt2 strain growth inhibition, active compounds read high
Summary of the method: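 This strain belongs to a panel of yeast strains with defined genetic alterations in DNA damage repair or cell cycle control. Compounds are applied, and growth inhibition is measured against vehicle-treated cultures.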

[11] = NCI Yeast Anticancer Drug Screen. Data for the mlh1 strain (AID 171);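 note: 0% = growth of vehicle-treated control cultures of the same strain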; details: S. cerevisiae mlh1 strain growth inhibition, active compounds read high
Summary of the method: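 Growth of the mutant yeast strain after compound exposure, expressed as inhibition relative to vehicle-only controls.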

[12] = NCI Yeast Anticancer Drug Screen. Data for the sgs1 strain (AID 173);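 note: 0% = growth of vehicle-only control cultures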; details: S. cerevisiae sgs1 mutant, active compounds read high
Summary of the method: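 Growth of a yeast strain bearing a defined genetic alteration is measured after compound treatment. Inhibition is expressed relative to vehicle-only controls.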

[13] = NCI Yeast Anticancer Drug Screen. Data for the mlh1 rad18 strain (AID 175); details: S. cerevisiae mlh1 rad18 strain growth inhibition, active compounds read high
Summary of the method: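 Read-out is yeast growth inhibition, calculated against vehicle-only controls. The compound was applied to a strain engineered with DNA damage repair alterations.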

[14] = NCI Yeast Anticancer Drug Screen. Data for the rad18 strain (AID 177); details: S. cerevisiae rad18 mutant growth inhibition, active compounds read high
Summary of the method: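 Growth of the mutant yeast strain after compound exposure, normalised to vehicle-only cultures.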

[15] = NCI Yeast Anticancer Drug Screen. Data for the wt1 strain (AID 149);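 note: 0% = growth of vehicle-treated wt1 cultures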; details: S. cerevisiae wt1 strain (SPY 50644) growth inhibition, active compounds read high
Summary of the method: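 Yeast wt1 strain exposed to compounds; growth inhibition measured relative to vehicle-treated controls.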

[16] = NCI Yeast Anticancer Drug Screen. Data for the mgt1 strain (AID 153); details: S. cerevisiae mgt1 mutant growth inhibition, active compounds read high
Summary of the method: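 Strain: mgt1 yeast, one of a set carrying defined DNA damage repair or cell cycle control alterations. Compound-treated growth compared with vehicle.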

[17] = at 5.0 µM (retest, dose inferred, filed as 0.5)
[18] = at 50.0 µM (retest, dose inferred, filed as 5.0)

Compound CCc1c[n+]([O-])c(C)cc1[N+](=O)[O-] has a growth inhibition ([1]; at 1.2 µM) of 2%, a growth inhibition ([1]; at 3.7 µM) of 7% and a growth inhibition ([1]; at 11.0 µM) of 21%. The growth inhibition ([1]; at 33.0 µM) was 57%, the growth inhibition ([1]; at 100.0 µM) was 90% (active) and the growth inhibition ([2]; at 1.2 µM) was -1%. The growth inhibition ([2]; at 3.7 µM) was 6%, the growth inhibition ([2]; at 11.0 µM) was 25% and the growth inhibition ([2]; at 33.0 µM) was 55%. The growth inhibition ([2]; at 100.0 µM) was 85% (active), the growth inhibition ([3]; at 1.2 µM) was 1% and the growth inhibition ([3]; at 3.7 µM) was 6%. For the same compound, the growth inhibition [3, 17] was 17%, the growth inhibition ([3]; at 11.0 µM) was 18% and the growth inhibition ([3]; at 33.0 µM) was 53%. For the same compound, the growth inhibition [3, 18] was 94% (active), the growth inhibition ([3]; at 50.0 µM) was 73.7% (active) and the growth inhibition ([3]; at 100.0 µM) was 87% (active). The growth inhibition ([4]; at 1.2 µM) was -2%, the growth inhibition ([4]; at 3.7 µM) was 1% and the growth inhibition [4, 17] was -6%. The growth inhibition ([4]; at 11.0 µM) was 2%, the growth inhibition ([4]; at 33.0 µM) was 27% and the growth inhibition [4, 18] was 77% (active). The growth inhibition ([4]; at 50.0 µM) was 14.9%, the growth inhibition ([4]; at 100.0 µM) was 92% (active) and the growth inhibition ([5]; at 1.2 µM) was 5%. For the same compound, the growth inhibition ([5]; at 3.7 µM) was 12%, the growth inhibition ([5]; at 11.0 µM) was 48% and the growth inhibition ([5]; at 33.0 µM) was 94% (active). The growth inhibition ([5]; at 100.0 µM) was 98% (active), the growth inhibition [6, 17] was 45% and the growth inhibition [6, 18] was 95% (active). The growth inhibition ([6]; at 50.0 µM) was 87.5% (active), the growth inhibition ([7]; at 1.2 µM) was -2% and the growth inhibition ([7]; at 3.7 µM) was -4%. For the same compound, the growth inhibition ([7]; at 11.0 µM) was -5%, the growth inhibition ([7]; at 33.0 µM) was -14% and the growth inhibition ([7]; at 100.0 µM) was -2%. For the same compound, the growth inhibition [8, 17] was 21%, the growth inhibition [8, 18] was 94% (active) and the growth inhibition ([8]; at 50.0 µM) was 88.2% (active). It also gave a growth inhibition ([9]; at 1.2 µM) of -4%, a growth inhibition ([9]; at 3.7 µM) of -8% and a growth inhibition [9, 17] of 8%. It also gave a growth inhibition ([9]; at 11.0 µM) of -14%, a growth inhibition ([9]; at 33.0 µM) of -20% and a growth inhibition [9, 18] of 52%. For the same compound, the growth inhibition ([9]; at 50.0 µM) was -29.3%, the growth inhibition ([9]; at 100.0 µM) was -2% and the growth inhibition ([10]; at 1.2 µM) was 0%. It also gave a growth inhibition ([10]; at 3.7 µM) of 0%, a growth inhibition ([10]; at 11.0 µM) of 2% and a growth inhibition ([10]; at 33.0 µM) of 5%. For the same compound, the growth inhibition ([10]; at 100.0 µM) was 21%, the growth inhibition ([11]; at 1.2 µM) was -1% and the growth inhibition ([11]; at 3.7 µM) was -1%. It also gave a growth inhibition ([11]; at 11.0 µM) of 3%, a growth inhibition ([11]; at 33.0 µM) of 7% and a growth inhibition ([11]; at 100.0 µM) of 29%. The growth inhibition ([12]; at 1.2 µM) was 10%, the growth inhibition ([12]; at 3.7 µM) was 31% and the growth inhibition ([12]; at 11.0 µM) was 63%. For the same compound, the growth inhibition ([12]; at 33.0 µM) was 85% (active), the growth inhibition ([12]; at 100.0 µM) was 93% (active) and the growth inhibition [13, 17] was 58%. The growth inhibition [13, 18] was 96% (active), the growth inhibition ([13]; at 50.0 µM) was 65.9% and the growth inhibition ([14]; at 1.2 µM) was 56%. For the same compound, the growth inhibition ([14]; at 3.7 µM) was 86% (active), the growth inhibition ([14]; at 11.0 µM) was 92% (active) and the growth inhibition ([14]; at 33.0 µM) was 95% (active). The growth inhibition ([14]; at 100.0 µM) was 95% (active).

For Nc1ccc2c(c1)C(=O)c1ccc(F)cc1-2, the growth inhibition ([15]; at 1.2 µM) was 1%, the growth inhibition ([15]; at 3.7 µM) was 2% and the growth inhibition ([15]; at 11.0 µM) was 9%. It also gave a growth inhibition ([15]; at 33.0 µM) of 14%, a growth inhibition ([15]; at 100.0 µM) of 16% and a growth inhibition ([2]; at 1.2 µM) of 13%. It also gave a growth inhibition ([2]; at 3.7 µM) of 28%, a growth inhibition ([2]; at 11.0 µM) of 46% and a growth inhibition ([2]; at 33.0 µM) of 59%. The growth inhibition ([2]; at 100.0 µM) was 60%, the growth inhibition ([16]; at 1.2 µM) was 2% and the growth inhibition ([16]; at 3.7 µM) was 9%. It also gave a growth inhibition ([16]; at 11.0 µM) of 15%, a growth inhibition ([16]; at 33.0 µM) of 24% and a growth inhibition ([16]; at 100.0 µM) of 19%. For the same compound, the growth inhibition ([3]; at 1.2 µM) was 16%, the growth inhibition ([3]; at 3.7 µM) was 36% and the growth inhibition [3, 17] was 5%. For the same compound, the growth inhibition ([3]; at 11.0 µM) was 55%, the growth inhibition ([3]; at 33.0 µM) was 61% and the growth inhibition [3, 18] was 71% (active). The growth inhibition ([3]; at 50.0 µM) was 81.4% (active), the growth inhibition ([3]; at 100.0 µM) was 51% and the growth inhibition ([4]; at 1.2 µM) was 4%. For the same compound, the growth inhibition ([4]; at 3.7 µM) was 10%, the growth inhibition [4, 17] was -2% and the growth inhibition ([4]; at 11.0 µM) was 11%. The growth inhibition ([4]; at 33.0 µM) was 13%, the growth inhibition [4, 18] was 30% and the growth inhibition ([4]; at 50.0 µM) was 19.6%. It also gave a growth inhibition ([4]; at 100.0 µM) of 22%, a growth inhibition ([5]; at 1.2 µM) of 6% and a growth inhibition ([5]; at 3.7 µM) of 13%. For the same compound, the growth inhibition ([5]; at 11.0 µM) was 15%, the growth inhibition ([5]; at 33.0 µM) was 18% and the growth inhibition ([5]; at 100.0 µM) was 22%. The growth inhibition [6, 17] was -6%, the growth inhibition [6, 18] was 32% and the growth inhibition ([6]; at 50.0 µM) was 9.55%. It also gave a growth inhibition ([7]; at 1.2 µM) of 5%, a growth inhibition ([7]; at 3.7 µM) of 7% and a growth inhibition ([7]; at 11.0 µM) of 11%. For the same compound, the growth inhibition ([7]; at 33.0 µM) was 20%, the growth inhibition ([7]; at 100.0 µM) was 16% and the growth inhibition [8, 17] was 5%. It also gave a growth inhibition [8, 18] of 8%, a growth inhibition ([8]; at 50.0 µM) of 5.25% and a growth inhibition ([9]; at 1.2 µM) of 2%. The growth inhibition ([9]; at 3.7 µM) was 6%, the growth inhibition [9, 17] was -13% and the growth inhibition ([9]; at 11.0 µM) was 12%. The growth inhibition ([9]; at 33.0 µM) was 12%, the growth inhibition [9, 18] was 35% and the growth inhibition ([9]; at 50.0 µM) was 20%. The growth inhibition ([9]; at 100.0 µM) was 20%, the growth inhibition ([10]; at 1.2 µM) was 1% and the growth inhibition ([10]; at 3.7 µM) was 3%. It also gave a growth inhibition ([10]; at 11.0 µM) of 7%, a growth inhibition ([10]; at 33.0 µM) of 11% and a growth inhibition ([10]; at 100.0 µM) of 12%. For the same compound, the growth inhibition ([11]; at 1.2 µM) was 3%, the growth inhibition ([11]; at 3.7 µM) was 13% and the growth inhibition ([11]; at 11.0 µM) was 14%. The growth inhibition ([11]; at 33.0 µM) was 13%, the growth inhibition ([11]; at 100.0 µM) was 22% and the growth inhibition ([12]; at 1.2 µM) was -4%. The growth inhibition ([12]; at 3.7 µM) was -4%, the growth inhibition ([12]; at 11.0 µM) was 0% and the growth inhibition ([12]; at 33.0 µM) was 2%. For the same compound, the growth inhibition ([12]; at 100.0 µM) was 4%, the growth inhibition [13, 17] was 15% and the growth inhibition [13, 18] was 78% (active). For the same compound, the growth inhibition ([13]; at 50.0 µM) was 33.2%, the growth inhibition ([14]; at 1.2 µM) was 0% and the growth inhibition ([14]; at 3.7 µM) was 6%. For the same compound, the growth inhibition ([14]; at 11.0 µM) was 26%, the growth inhibition ([14]; at 33.0 µM) was 35% and the growth inhibition ([14]; at 100.0 µM) was 14%.
